# PubChem BioAssay AID1851 (National Center for Advancing Translational Sciences (NCATS), 2009)
# “And” between values parts separate entries of the source, which are not always exact repeats. Equal entries are not always repeated. Among all 16,000 compounds or so, about 2,600 (16%) were called active. Not shown: some 20% with an inconclusive outcome. A selection follows. Unmarked numbers belong to inactive results. Calls come from the whole dose curve; as a rule, active = well fitted curve in the direction sought with a large enough effect; inconclusive = small, poorly fitted or top-dose-only effect, or effect the other way; inactive = no such curve, though single readings can be large or run the other way.
# Target: Cytochrome P450 2D6 (Homo sapiens) (UniProt P10635)
# Sequence (P10635 whole entry, looked up): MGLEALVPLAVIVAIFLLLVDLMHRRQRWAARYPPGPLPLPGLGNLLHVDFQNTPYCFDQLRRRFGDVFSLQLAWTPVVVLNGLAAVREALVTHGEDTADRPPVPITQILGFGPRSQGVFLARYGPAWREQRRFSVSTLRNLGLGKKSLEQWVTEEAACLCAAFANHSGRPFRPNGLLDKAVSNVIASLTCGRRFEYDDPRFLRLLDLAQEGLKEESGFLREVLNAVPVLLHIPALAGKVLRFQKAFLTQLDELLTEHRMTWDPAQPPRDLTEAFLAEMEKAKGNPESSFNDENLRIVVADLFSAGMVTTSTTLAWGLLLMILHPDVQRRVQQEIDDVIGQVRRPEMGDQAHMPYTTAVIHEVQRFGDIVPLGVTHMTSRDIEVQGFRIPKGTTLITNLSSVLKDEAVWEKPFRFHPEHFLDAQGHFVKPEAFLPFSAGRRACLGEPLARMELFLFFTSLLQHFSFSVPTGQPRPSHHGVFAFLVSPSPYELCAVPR
# Assay: Cytochrome panel assay with activity outcomes
# Settings: recombinant CYP, pro-luciferin dealkylation, luminescence, p450-cyp2d6; series mostly up to 57.1 µM; activity, negative = inhibition: at the top concentration
# % is set by controls: 0 for no effect and ±100 for the full control effect.
Compound,"activity, negative = inhibition",AC50
CC(C/C=N/NC(=O)COc1cc(Cl)ccc1Cl)c1ccccc1 (stereo unspecified),–,0.631 µM (active)
Cc1ccccc1-c1nccc(NCc2cccs2)n1,–,2.51 µM (active)
O=C(NC1CCCCC1)C(c1cccs1)N(C(=O)C(F)(F)F)c1ccccc1 (stereo unspecified),–,10 µM (active)
CNc1nc(-c2ccc(N(C)C)cc2)nc2ccccc12,–,12.6 µM (active)
Cn1c(CN2CCCC2)nc2cc(NC(=O)C3CCCCC3)ccc21,-1.37%,–
CC1CCC2(CC1)N=C(N)Nc1nc3ccccc3n12 (stereo unspecified),–,2.82 µM (active)
CCOc1cc2[nH]c(=O)n(CCCC(=O)NCc3ccc(OC)cc3)c(=O)c2cc1OCC,-1.12%,–
CCN(CC(=O)O)CC(=O)O,9.63% [at 11.4 µM],–
CN=C1S/C(=C\c2ccc(Sc3ccc(Cl)cc3)o2)C(=O)N1C,-2.93%,–
CCCNC(=O)OC[C@@H]1O[C@H](CCO/N=C(\C)CCN2CCc3nc(-c4ccccc4)c(-c4ccccc4)cc3C2)C=C[C@@H]1Oc1ccc(OC)cc1,-6.26% [at 11.4 µM],–
c1cncc(CNc2ncncc2-c2cccnc2)c1,-11.4%,–
COc1ccc(-n2c(=O)c(CCc3ccccc3)nc3cncnc32)cc1,-18.1%,–
CC1=CC(=O)N(c2cccc(C(F)(F)F)c2)C1c1ccc(Cl)cc1 (stereo unspecified),–,2.51 µM (active)
Clc1ccc(Cl)c(OCc2cc(-c3ccccc3Cl)on2)c1,8.16%,–
Cn1cc(-c2nc3cnc(N4CCOCC4)nc3n(C3CC3)c2=O)c2ccccc21,0.0209%,–
CCCC[C@@H]1C[C@H]1C(NC(=O)c1cccs1)c1ccccc1C(F)(F)F (stereo partly specified),2.19%,–
COc1ccc(Nc2nc(N3CCCCC3)c3ccccc3n2)cc1,–,1.58 µM (active)
O=C(Nc1ccccc1)N1CCOCC1,-16.4%,–
CCCN=C(N)NCCC[C@H](N)C(=O)O,–,7.94 µM (active)
C[C@H](C(=O)c1ccccc1)[C@@H](c1ccccc1)N1CCOCC1,-5.64% [at 11.4 µM],–
CCc1cc2c(=O)c(-c3nc4ccccc4[nH]3)coc2cc1OC(=O)N1CCOCC1,-17.4%,–
COc1ccccc1NC(=S)NCCc1ccccc1,–,7.08 µM (active)

Compound,"activity, negative = inhibition",AC50
O=C(c1ccco1)N1CCC2(CC1)CN(Cc1cc(C(F)(F)F)cc(C(F)(F)F)c1)C2,–,6.31 µM (active)
O=C(Oc1ccccc1)N1CCC2(CC1)CN(c1ccncc1)C2,5.3%,–
CCCc1nc(SCC(=O)NNC(=O)C2CCCCC2)c2ccccc2n1,7.9%,–
CO[C@@H]1COC(=O)[C@H](CCSC)NC(=O)C/C=C\[C@@H](C)COC(=O)[C@@H]2CCCN2C(=O)C/C=C\[C@H]1C,11.2% [at 11.4 µM],–
CCN1CCC[C@@H]1CNC(=O)c1cc(S(N)(=O)=O)ccc1OC,-10.7%,–
CCOc1cc(CNCCO)cc(Br)c1OCc1ccccc1Cl,–,4.47 µM (active)
Cc1ccc2cc3cc(C(=O)N4CCCCC4C)oc3nc2c1 (stereo unspecified),-7.91%,–
COc1ccc(OC)c(N(CC(=O)N2CCc3ccccc3C2)S(C)(=O)=O)c1,11.7%,–
O=c1n(-c2ccccc2)c(=O)n2n1CC[C@H]1/C(=N\OCc3ccccc3)[C@H]3O[C@@H]3[C@@H](O)[C@@H]12,10.4% [at 11.4 µM],–
Cc1nnc(N(C)C(=O)c2ccccn2)s1,-0.12%,–
Cc1[nH]n(C(C)(C)C)c(=O)c1Sc1ccccc1,-13.6%,–
COc1ccc(-c2nc3cnc(N4CCN(C)CC4)nc3n(C3CC3)c2=O)cc1,5.09%,–
Cc1cc(C)n(CCCNCC(O)c2ccccc2)n1 (stereo unspecified),–,7.08 µM (active)
Cn1c2c(c(=O)n(C)c1=O)[C@@H]1c3c(ccc4ccccc34)OC[C@@H]1CO2,-7.85%,–
O=C(Oc1ccccc1)N1CCC2(CC1)CCN(c1cccc(-c3ccccc3)c1)CC2,-1.29%,–
FC(F)(F)c1nc2ccccc2nc1N/N=C/c1ccc(Cl)cc1,–,0.631 µM (active)
O=c1c(-c2ccccc2)nc2cnc(N3CCOCC3)nc2n1C1CC1,-10.2%,–
COc1ccc(Cc2nnc(NC(=O)c3ccco3)s2)cc1,6.69%,–
CCNc1ncc2nc(-c3cccc(C#N)c3)c(=O)n(CCC#N)c2n1,–,0.0316 µM (active)
O=C(O)[C@@H](Cc1c[nH]c2ccccc12)C(=O)NO,4.35% [at 11.4 µM],–
COc1ccc(C(=O)N2CCC3(CC2)CN(C(=O)Nc2ccccc2)C3)cc1,-0.471%,–
CCC(=O)Nc1ccc(NC(=O)CSc2nnnn2-c2cccnc2)cc1C,-3.22%,–

Compound,"activity, negative = inhibition",AC50
CCOC(=O)C1CCCN(c2ncnc3c2cnn3-c2cccc(C)c2)C1 (stereo unspecified),-19.6%,–
O=C(CSC1=NCCN1)Nc1ccccc1,–,1.58 µM (active)
C/C(=C\c1ccco1)C1C(C#N)=C(N)Oc2n[nH]c(-c3ccccc3)c21 (stereo unspecified),–,31.6 µM (active)
COc1ccccc1N1CCN(C[C@@H](O)COc2cccc3ccccc23)CC1,–,794 nM (active) and 316 nM (active) and 126 nM (active)
CCOc1ccc(N(CCC#N)S(=O)(=O)c2ccc(OC)cc2)cc1,-14.3%,–
O=C1CC2(CCCC2)CC(=O)N1CCNC[C@H]1COc2ccccc2O1,–,0.126 µM (active)
COc1cc(C2C(C#N)=C(N)N(Nc3ccccc3)C3=C2C(=O)CC(C)(C)C3)ccc1OCc1ccccc1 (stereo unspecified),-12.7%,–
O=C(c1ccco1)N(CCC(c1ccccc1)c1ccco1)Cc1ccco1 (stereo unspecified),-23.7%,–
O=C(CCCCCn1c(=S)[nH]c2cc3c(cc2c1=O)OCO3)N1CCN(C2CCCCC2)CC1,–,8.91 µM (active)
CC(=O)c1c(C)nc(-c2ccccc2)n1O,4.36%,–
C=CCNC(=O)c1ccc(-c2nc(-c3ccc(Cl)c(Cl)c3)cs2)cc1,9.43%,–
Cc1c(C#N)c(=O)oc2ccc3ccccc3c12,-1.06%,–
O=C(Cn1c(C(F)(F)F)nc2ccccc21)c1ccc(F)cc1,-10.1%,–
CCOC(=O)CSCC(NC(=O)OC(C)(C)C)C(=O)OCC (stereo unspecified),-9.04%,–
CCN(CC)C(=O)Cn1cnc([N+](=O)[O-])n1,7.11%,–
COC(=O)C(NC(=O)c1ccc(Cl)cc1)(Nc1nc(C)cs1)C(F)(F)F (stereo unspecified),-25.8%,–
Cc1ccc(-n2ccc(=O)c(-c3ccnc(SCc4cccc(Cl)c4)n3)n2)cc1,-22.4%,–
Cn1c(SCC(=O)NC2CC2)nnc1-c1cccc(NC(=O)c2ccccc2F)c1,-21%,–
COc1cccc(/C(O)=C2/C(=O)C(=O)N(c3ccccn3)C2c2ccc(OC)c(OC)c2)c1 (stereo unspecified),-0.578%,–
COc1cccc(CSCC(=O)O)c1,14.7% [at 11.4 µM],–
CCC(C)(C(=O)NC1CCCC1)N(C(=O)c1ccccn1)c1ccccc1 (stereo unspecified),0.576%,–
CCC(=O)Nc1ccc(C(=O)NNC(=O)c2cccs2)cc1,-12.3%,–

Compound,"activity, negative = inhibition",AC50
Cc1ccc(-c2ccc(/C=N\NC(=O)c3cc4c(ccc5ccccc54)o3)o2)cc1[N+](=O)[O-],7.58%,–
CCOc1cc2[nH]c(=S)n(CCCC(=O)NCc3ccco3)c(=O)c2cc1OCC,18.8%,–
COCCn1c(=O)c(C)nc2cnc(N3CCNCC3)nc21,-1.98%,–
Cc1ccc2nc(NC(=O)COC(=O)c3ccc(Br)o3)sc2c1,–,15.8 µM (active)
CCc1c(C)c(C#N)c2nc3ccccc3n2c1Nc1c(C)n(C)n(-c2ccccc2)c1=O,-27.3%,–
COc1ccc2ccccc2c1/C=C\C(=O)c1ccccc1,7.33% [at 11.4 µM],–
CCOC(=O)Nc1ccc2c(c1)N(C(=O)CCN1CCOCC1)c1ccccc1S2,-6.49% [at 25.6 µM],–
C[C@@H]1/C=C\CC(=O)OC[C@H](C)C(=O)N[C@@H](C)C(=O)OC1,-1.56% [at 11.4 µM],–
COc1ccc(C(=O)N2CC3(CC(c4cccc([N+](=O)[O-])c4)=NO3)C[C@H]2C(=O)NCC(N)=O)cc1 (stereo partly specified),-16.3%,–
Cc1occc1C(=O)NNC(=O)c1ccc(F)cc1,-29%,–
CCOc1ccc(C(=O)Cc2cc(OC)c(OC)cc2[N+](=O)[O-])cc1,6.77%,–
Cc1cc(=O)oc2cc(O)ccc12,0.168% [at 25.6 µM],–
Cc1nn(C)c(Oc2cccc(Cl)c2)c1C=O,-4.06%,–
CCOC(=O)c1[nH]c(C)c(C)c1C,-3.5%,–
COC(=O)N1CCC2(CC1)CN(c1ccccc1)C2,-4.45%,–
O=C(CCN1C(=O)c2ccccc2C1=O)Oc1ccc2ccccc2c1,-12.4%,–
CC1(C)Cc2ccccc2C(NNC(=O)c2ccncc2)=N1,–,7.94 µM (active)
Cn1cnc([N+](=O)[O-])c1SCC(=O)O,-1.18% [at 11.4 µM],–
O=S(=O)(N/N=C\c1ccc2c(c1)OCO2)c1ccc(Cl)cc1,–,7.94 µM (active)
O=C1c2ccccc2C(=O)N1CC1c2ccccc2CCN1S(=O)(=O)c1ccccc1 (stereo unspecified),-14.8%,–
Cc1ccc(C)c(Cn2c(C(=O)OC(C)C)cc3c2ccn3C)c1,-10.6%,–
COc1ccc(S(=O)(=O)NCc2ccc(C(=O)N3CCN(c4ccccn4)CC3)cc2)cc1,-27%,–

Compound,"activity, negative = inhibition",AC50
COc1c(Cl)cc(Cl)cc1CNCCNCC(C)O (stereo unspecified),–,1.78 µM (active)
CC(C)COP(=O)(c1ccc(N(C)C)cc1)C(O)c1ccccc1F (stereo unspecified),3.33%,–
O=C1CC(N2CCN(C(c3ccccc3)c3ccccc3)CC2)C(=O)N1Cc1ccc(N2CCCC2=O)cc1 (stereo unspecified),-26.1%,–
NCCSC[C@H](N)C(=O)O,-2.62% [at 11.4 µM],–
CN1CCCC2(CCN(C(=O)c3cnccn3)CC2)C1,-1.38%,–
COC(=O)N1CCC2(CC1)CN(C(c1ccccc1)c1ccccc1)C2,–,0.794 µM (active)
COc1ccc(CC(=O)O/N=C(\N)Cc2ccc(OC)cc2)cc1,3%,–
CN1CCCC2(CCN(S(=O)(=O)c3ccccc3)CC2)C1,-20.3%,–
CCc1ccc(-c2csc(NC(=O)C3CCCO3)c2C(=O)OC(C)C)cc1 (stereo unspecified),-13.9%,–
Nc1nnc(C(c2ccccc2)c2ccccc2)s1,-4.84%,–
Cc1ccccc1CN1CCN(CC(=O)NCCCN2CCN(c3ccc(F)cc3)CC2)C1=O,–,6.31 µM (active)
CCn1c(-c2ccoc2C)n[nH]c1=S,4.15%,–
CCCc1cc(=O)oc2cc(OCC(=O)N3CCc4ccccc43)ccc12,4.28%,–
COc1ccc2c(c1[N+](=O)[O-])CCC/C2=N/OC(=O)c1cccc2ccccc12,-1.88%,–
O=C(N/N=C/c1ccccn1)c1ccc(Br)o1,11.8%,–
COc1cccc(NC(=O)C2c3cc(OC)c(OC)cc3C(=O)N(C)C2c2cccnc2)c1 (stereo unspecified),-22.7%,–
Cc1ccc(C(=O)Nc2cccc(-c3cnc4ccccc4n3)c2)cc1,17.8%,–
O=C(Oc1ccc2c(c1)CN(Cc1ccccc1)CO2)c1ccccc1,–,0.501 µM (active)
